What all share (experiment): NCI-60 one-dose screen, 48 h (100 = growth as untreated, 0 = no growth, -100 = all killed)
One test has as its system SK-MEL-2 melanoma. The note with it: 10 µM unless noted.
For a further test, the system named is EKVX NSCLC. The settings on record: 10 µM unless noted.
The subject of another test is SN12C renal. The settings on record: 10 µM unless noted.
The test system of the next test is UO-31 renal. The settings on record: 10 µM unless noted.
A further test has as its system TK-10 renal. The settings on record: 10 µM unless noted.
The next test deals with ACHN renal. The note with it: 10 µM unless noted.
The next test concerns CAKI-1 renal. The note with it: 10 µM unless noted.
The next test concerns A498 renal. The settings on record: 10 µM unless noted.
For the next test, the system named is CCRF-CEM leukemia. The settings on record: 10 µM unless noted.
Another test has as its system MOLT-4 leukemia. The note with it: 10 µM unless noted.
The subject of the next test is SR leukemia. The note with it: 10 µM unless noted.
For the next test, the system named is RPMI-8226 leukemia. The note with it: 10 µM unless noted.
Another test deals with OVCAR-8 ovarian. The note with it: 10 µM unless noted.
The next test relates to OVCAR-5 ovarian. The settings on record: 10 µM unless noted.
The next test concerns SK-OV-3 ovarian. The settings on record: 10 µM unless noted.
A further test has as its system IGROV1 ovarian. The settings on record: 10 µM unless noted.
A further test has as its system OVCAR-3 ovarian. The note with it: 10 µM unless noted.
For the next test, the system named is HS 578T breast. The note with it: 10 µM.
Another test has as its system NCI/ADR-RES ovarian. The settings on record: 10 µM unless noted.
In a further test the test system is OVCAR-4 ovarian. The settings on record: 10 µM unless noted.

Molecules are shown by their SMILES. This is part of a sample that, as a whole, favours compounds with a hit. Of some 83,000 tested, about 20% had one in any assay.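 Single-concentration screen, 48 h exposure, 96-well plates. Endpoint: percent growth. Below 10 = active.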 Unmarked numbers belong to inactive results. Calls of active or inactive are those of the source.

Regarding `CCCCN(CCCC)CCC(O)c1cc2ccc(C(F)(F)F)cc2c2cc(C(F)(F)F)ccc12` (stereo unspecified), the growth is 55% with SK-MEL-2 melanoma; 70% with EKVX NSCLC; 46.9% with SN12C renal; 19.6% in the test on UO-31 renal; 74.4% in the test on TK-10 renal; 49.9% in the test with ACHN renal. The growth in the test on CAKI-1 renal was 38.6%; with A498 renal, 56.4%; in the test on CCRF-CEM leukemia, 36.2%; with MOLT-4 leukemia, 28.7%; in the test on SR leukemia, -36.8% (active); in the test with RPMI-8226 leukemia, -9.02% (active). Moreover, the growth in the test on OVCAR-8 ovarian was 48.6%; with OVCAR-5 ovarian it was 74.9%; with SK-OV-3 ovarian, 74.2%; in the test with IGROV1 ovarian it was 40.3%; in the test on OVCAR-3 ovarian, 30.2%; in the test with HS 578T breast, 58%. The growth with NCI/ADR-RES ovarian was 59.8%.

As for `CNCc1ccccc1CN(CC(=O)Nc1ccc2c(c1)CC1(C2)C(=O)Nc2ncccc21)C(=O)C(C)(C)C` (stereo unspecified), the growth in the test with SK-MEL-2 melanoma is 104%; in the test with EKVX NSCLC, 100%; with SN12C renal it was 103%; in the test with UO-31 renal it was 88.1%; in the test on TK-10 renal it was 103%; in the test with ACHN renal, 107%. Also, the growth with CAKI-1 renal was 91.6%; in the test with A498 renal, 122%; in the test with CCRF-CEM leukemia, 116%; in the test on MOLT-4 leukemia, 103%; in the test on SR leukemia, 110%; in the test on RPMI-8226 leukemia it was 106%. Further, the growth was 98.9% with OVCAR-8 ovarian; 109% with OVCAR-5 ovarian; 104% in the test with OVCAR-4 ovarian; 108% with SK-OV-3 ovarian; 114% in the test with OVCAR-3 ovarian; 95.9% in the test with HS 578T breast. Moreover, the growth with NCI/ADR-RES ovarian is 108%.

On to `c1ccc(C(CC2=NCCCN2)c2ccccc2)cc1`, for which the growth with SK-MEL-2 melanoma was 108%; with EKVX NSCLC, 97.2%; in the test with SN12C renal, 90.9%; in the test on UO-31 renal, 76.8%; with TK-10 renal, 110%; in the test with ACHN renal, 104%. Besides, the growth is 97.6% in the test with CAKI-1 renal; 111% in the test on A498 renal; 9.65% (active) with CCRF-CEM leukemia; 92.7% in the test on MOLT-4 leukemia; 103% in the test on SR leukemia; 116% in the test with RPMI-8226 leukemia. The growth is 101% with OVCAR-8 ovarian; 95.9% with OVCAR-5 ovarian; 95.5% in the test with SK-OV-3 ovarian; 108% with IGROV1 ovarian; 117% with OVCAR-3 ovarian; 95.7% in the test on HS 578T breast. The growth in the test with NCI/ADR-RES ovarian is 101%.

In the case of `CCN(CC)c1ccc(C(=N)c2ccc(N(C)C)cc2)cc1`, the growth in the test on SK-MEL-2 melanoma is -4.95% (active); in the test on EKVX NSCLC, 15.2%; in the test on SN12C renal, 24.8%; in the test on UO-31 renal it was 8.99% (active); with TK-10 renal, 31.4%; in the test on ACHN renal it was 30.1%. Also, the growth in the test with CAKI-1 renal is -19.9% (active); in the test on A498 renal, -20.1% (active); in the test with CCRF-CEM leukemia it was 21.7%; in the test with MOLT-4 leukemia, 17.7%; in the test on RPMI-8226 leukemia, 6.17% (active); with OVCAR-8 ovarian, 11.9%. For the same molecule, the growth in the test with OVCAR-5 ovarian is 16.8%; in the test with OVCAR-4 ovarian it was 21.4%; with SK-OV-3 ovarian, 14.4%; in the test on IGROV1 ovarian it was 4.79% (active); in the test on OVCAR-3 ovarian it was -12.6% (active); with HS 578T breast, -31% (active). Also, the growth with NCI/ADR-RES ovarian is -31.1% (active).

Consider `CCCC(CCC)NCC(O)c1cc(-c2ccc(C(F)(F)F)cc2)nc(C(F)(F)F)c1` (stereo unspecified), for which the growth is -66.1% (active) with SK-MEL-2 melanoma; -9.08% (active) in the test with EKVX NSCLC; -78.5% (active) in the test with SN12C renal; -44.9% (active) in the test with UO-31 renal; -63.8% (active) in the test with TK-10 renal; -60.1% (active) in the test on ACHN renal. For the same molecule, the growth in the test on CAKI-1 renal was -28.1% (active); in the test on A498 renal, -31% (active); in the test on CCRF-CEM leukemia it was -7.92% (active); in the test with MOLT-4 leukemia, -30.6% (active); with SR leukemia, -61.4% (active); in the test with RPMI-8226 leukemia, -37.7% (active). In addition, the growth was -62.8% (active) in the test on OVCAR-8 ovarian; 52.3% in the test with SK-OV-3 ovarian; -22.9% (active) with IGROV1 ovarian; -83.1% (active) in the test on OVCAR-3 ovarian; -45.5% (active) with HS 578T breast; -53.9% (active) in the test with NCI/ADR-RES ovarian.

For `CCOC(=O)c1ccc(NCCC(=O)O)cc1`, the growth in the test with SK-MEL-2 melanoma is 96.7%; in the test with EKVX NSCLC, 122%; with SN12C renal, 108%; in the test on UO-31 renal, 83.1%; in the test with TK-10 renal, 101%; with ACHN renal it was 103%. Besides, the growth in the test on CAKI-1 renal is 109%; with A498 renal, 113%; in the test on CCRF-CEM leukemia it was 97.6%; in the test on MOLT-4 leukemia it was 87.2%; in the test with SR leukemia it was 103%; in the test on RPMI-8226 leukemia, 115%. Moreover, the growth is 104% in the test on OVCAR-8 ovarian; 110% with OVCAR-5 ovarian; 113% in the test on SK-OV-3 ovarian; 112% with IGROV1 ovarian; 104% in the test on HS 578T breast; 113% in the test on NCI/ADR-RES ovarian.

For `CCCCCCCCCC1=NC(C)(C)CN1C(C)(C)CO`, the growth is 124% in the test with SK-MEL-2 melanoma; 90.8% with EKVX NSCLC; 83.6% with SN12C renal; 56.8% in the test with UO-31 renal; 97.7% with TK-10 renal; 93.6% with ACHN renal. For the same molecule, the growth was 75% in the test with CAKI-1 renal; 93% with A498 renal; 82.4% in the test on CCRF-CEM leukemia; 15.9% in the test on MOLT-4 leukemia; 81% in the test on RPMI-8226 leukemia; 102% in the test on OVCAR-8 ovarian. Besides, the growth with OVCAR-5 ovarian was 88.3%; in the test on OVCAR-4 ovarian it was 117%; in the test on SK-OV-3 ovarian it was 124%; with IGROV1 ovarian, 72.1%; in the test with OVCAR-3 ovarian it was 86.1%; with HS 578T breast, 100%. Moreover, the growth with NCI/ADR-RES ovarian is 95.7%.
